Reference: PubChem BioAssay

Experiments:
[1] = system: Human papillomavirus type 1a protein E7 (residues 44-93); assay: HPV1a E7 fragment binders on microarrays, primary screen, biochemical, small-molecule microarray, residues 44-93, 635 nm fluorescence (AID 1108); details: small-molecule microarray binding, fluorescence 635 nm; higher = more signal;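 further: E7 fragment applied at 1 µg/mL in TBST for 1 h at 4 C; score combines spot fluorescence with its signal to noise ratio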
[2] = modulators of HCV replicon luciferase signal, primary screen, HCV replication inhibitor project, Huh7 cells, luciferase reporter (AID 1109); details: 48 h, higher = more signal;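 further: huh7 hepatoma cells harbouring a luciferase neomycin HCV replicon reporter; luciferase luminescence as measure of HCV replicon replication; test concentration not given here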
[3] = target: Left-right determination factor 2 (Homo sapiens) (UniProt O00292); assay: LEFTY2 binders on small-molecule microarrays, primary screen, biochemical, small-molecule microarray, 635 nm fluorescence scan (AID 1110); details: LEFTY2 binding, higher = more signal
[4] = target: Calmodulin-1 (Homo sapiens) (UniProt P0DP23); assay: CALM1 binders on microarrays, EGTA buffer, profiling panel, biochemical, small-molecule microarray, Cy5-labelled CALM1 (AID 1111); details: Cy5-CALM1 binding fluorescence, higher = more signal;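 further: labelled calmodulin applied in Tris saline Tween buffer holding calcium plus EGTA and DTT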
[5] = target: Calmodulin-1 (Homo sapiens) (UniProt P0DP23); assay: calcium-bound CALM1 binders on microarrays, profiling panel, artefact control for SMM control-protein annotation, biochemical, small-molecule microarray, Cy5-labelled CALM1, plus calcium (AID 1112); details: Cy5-CALM1 binding fluorescence, higher = more signal;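 further: score merges spot fluorescence with signal to noise from triplicate slides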
[6] = small-molecule microarray binders of probe aWnt5a, primary screen, biochemical, biotinylated probe, 635/667 nm fluorescence (AID 1113); details: higher = more signal;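 further: score merges 667 nm fluorescence intensity with signal-to-noise per printed feature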
[7] = small-molecule microarray binders of probe aShh, primary screen, biochemical, biotinylated probe, 635/667 nm fluorescence (AID 1114); details: higher = more signal;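 further: probe is biotin-labelled aShh protein from a stem cell growth factor screen; measures binding of labelled protein to compounds printed on the slide; score merges feature fluorescence at 667 nm with signal-to-noise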
[8] = small-molecule microarray binders of probe aNog, primary screen, biochemical, biotinylated probe, 635/667 nm fluorescence (AID 1115); details: higher = more signal;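 further: probe is biotinylated aNog protein used at 0.15 µg/mL for 1 h at 4 C; z-score combines 667 nm fluorescence of each spot with its signal to noise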
[9] = target: Torsin-1A-interacting protein 1 (Homo sapiens) (UniProt Q5JTV8); assay: LAP1 binders from COS7 cell lysate, primary screen, small-molecule microarray, 635/667 nm fluorescence (AID 1116); details: COS7-hLAP1 lysate binding, 635 nm fluorescence, higher = more signal
[10] = target: Alpha-bungarotoxin (Bungarus multicinctus) (UniProt P60615); assay: alpha-bungarotoxin binders on microarray, profiling panel, artefact control for SMM control protein annotation, biochemical, small-molecule microarray, Alexa647 label, 635/667 nm fluorescence (AID 1117); details: alpha-BTX-A647 binding fluorescence, higher = more signal
Alpha-bungarotoxin (Bungarus multicinctus), sequence (P60615 whole entry, looked up): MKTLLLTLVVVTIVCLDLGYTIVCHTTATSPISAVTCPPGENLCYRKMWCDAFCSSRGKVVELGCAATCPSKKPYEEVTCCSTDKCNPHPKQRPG

Left-right determination factor 2 (Homo sapiens), sequence (O00292 whole entry, looked up): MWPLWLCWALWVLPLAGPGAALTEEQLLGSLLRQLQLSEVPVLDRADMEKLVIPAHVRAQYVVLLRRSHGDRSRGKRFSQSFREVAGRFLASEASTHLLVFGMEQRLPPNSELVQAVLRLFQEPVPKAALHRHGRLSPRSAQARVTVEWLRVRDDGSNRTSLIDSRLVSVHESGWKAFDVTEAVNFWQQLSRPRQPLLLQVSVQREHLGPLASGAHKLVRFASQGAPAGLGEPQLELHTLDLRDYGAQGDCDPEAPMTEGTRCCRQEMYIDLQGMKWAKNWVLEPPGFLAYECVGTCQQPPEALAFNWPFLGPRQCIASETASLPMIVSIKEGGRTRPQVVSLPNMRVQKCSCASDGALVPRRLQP
Torsin-1A-interacting protein 1 (Homo sapiens), sequence (Q5JTV8 whole entry, looked up): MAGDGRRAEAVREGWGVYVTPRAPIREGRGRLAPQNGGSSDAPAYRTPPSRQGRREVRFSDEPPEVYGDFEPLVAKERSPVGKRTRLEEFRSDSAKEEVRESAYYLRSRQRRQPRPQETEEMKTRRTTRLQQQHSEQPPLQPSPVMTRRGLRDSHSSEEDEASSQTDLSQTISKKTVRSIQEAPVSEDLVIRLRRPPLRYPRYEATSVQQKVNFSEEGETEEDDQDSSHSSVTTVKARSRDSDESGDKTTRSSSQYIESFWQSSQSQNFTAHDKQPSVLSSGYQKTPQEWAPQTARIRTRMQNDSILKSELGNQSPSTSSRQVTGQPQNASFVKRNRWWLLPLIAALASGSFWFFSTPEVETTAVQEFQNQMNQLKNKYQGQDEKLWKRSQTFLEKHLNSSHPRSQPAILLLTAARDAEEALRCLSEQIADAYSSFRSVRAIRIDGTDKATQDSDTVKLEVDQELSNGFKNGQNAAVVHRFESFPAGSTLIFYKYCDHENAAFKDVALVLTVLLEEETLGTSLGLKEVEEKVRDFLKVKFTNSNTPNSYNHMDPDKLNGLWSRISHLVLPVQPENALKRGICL

Row | Structure (SMILES) | composite z-score [1] | z-score [2] | composite z-score [3] | composite z-score [4] | composite z-score [5] | composite z-score [6] | composite z-score [7] | composite z-score [8] | composite z-score [9] | composite z-score [10]
1 | CCOC(=O)CCN1C(=O)[C@H]2[C@H]3[C@H](O)[C@H](O)CC(=NOCC=C(C)CCC=C(C)C)[C@H]3CC[C@H]2C1=O | -0.11 | -0.409 | 0.199 | -0.38 | -0.488 | -0.103 | -0.221 | -0.1 | -0.393 | 0.271
2 | CCN1C(=O)[C@H]2[C@H]3[C@H](O)[C@H](O)CC(=NOC[C@@H](O)[C@H]4O[C@@H]5OC(C)(C)O[C@@H]5[C@H]4O)[C@@H]3CC[C@H]2C1=O | -0.629 | -0.299 | 0.484 | -0.154 | -0.324 | -0.096 | -0.0289 | -0.0733 | -0.209 | 0.0203
3 | CCN1C(C)=C(C(=O)OC)[C@@H](c2ccccc2)N2C(=O)[C@](O)(C(=O)OC)CC(C(C)=O)=C12 | 0.285 | 0.308 | 0.784 | -0.232 | -0.604 | -0.0037 | -0.179 | 0.0511 | 0.455 | 0.371
4 | CCOC(=O)[C@H](Cc1ccccc1)NC(=O)CCC1CC(OC(=O)NCc2cccc3ccccc23)CC2(CCCC(COC(=O)NCc3ccc4c(c3)OCO4)O2)O1 (stereo not given in full) | 0.524 | 1.08 | 0.284 | -0.29 | -0.457 | -0.104 | 0.214 | -0.299 | 0.629 | -0.382
5 | CC(=O)OC[C@H]1O[C@H](CCON=C(C)CCN2CCCc3nc(C)c(C)cc32)C=C[C@@H]1OC(C)=O | 1.33 | -0.186 | 0.686 | -0.191 | -0.947 | -0.0229 | -0.138 | 0.189 | 0.489 | 0.133
6 | COc1ccc(-c2cnnc(CCCn3ccnc3-c3ccccc3)n2)cc1 | 0.412 | -2.57 | 0.774 | 0.212 | -0.686 | -0.103 | -0.0769 | -0.395 | 0.917 | 0.587
7 | COC(=O)[C@H](C)NC(=O)CCC1CC(OC(=O)NCCc2ccc(F)cc2)CC2(CCCC(COC(=O)NCCc3ccccc3OC)O2)O1 (stereo not given in full) | 1.35 | -0.466 | 0.638 | 0.48 | -0.211 | -0.0403 | 0.0141 | 0.177 | 0.195 | 0.434
8 | CO[C@@H]1COC(=O)CC=C[C@H](C)[C@H](OC)COC(=O)[C@@H]2CCCN2C(=O)CC=C[C@H]1C | -0.496 | -0.733 | 1.31 | -0.86 | -1.38 | -0.113 | 0.0328 | -0.195 | -0.041 | -0.324
9 | COc1ccc(COC(=O)NN=C2C[C@@H](O)[C@@H](O)[C@@H]3[C@@H]4C(=O)N([C@@H](C)c5ccccc5)C(=O)[C@@H]4CC[C@H]23)cc1 | -1.05 | -1.66 | -0.291 | -0.0436 | 0.073 | -0.0405 | 0.0121 | 0.314 | -0.484 | 0.471
10 | CC(C)(C)N1C(=O)[C@H]2[C@H]3[C@H](O)[C@H](O)CC(=NNC(=O)OCc4ccccc4)[C@@H]3CC[C@H]2C1=O | 0.594 | 0.508 | 0.432 | -0.213 | -0.412 | -0.0721 | -0.399 | -0.137 | 0.505 | 0.162
11 | COCOc1ccc(Br)cc1C(=O)C=Cc1ccc2c(c1)OCO2 | -0.478 | -3.81 | 0.489 | -0.978 | -1.25 | -0.0721 | -0.2 | 0.0689 | 0.0258 | 0.075
12 | CO[C@H]1C[C@@H]2C[C@H](O)CC(CC(=O)O[C@@H](C=CCC(C)C)C[C@@H]3CC[C@H](C)[C@@H](C1)O3)O2 | 1.27 | -0.763 | 0.748 | -0.126 | -0.468 | -0.0194 | 0.0815 | -0.447 | 0.536 | 1.63
13 | C[C@H]1CC[C@@H](C(=O)O)N[C@@H]1c1ccc(C#Cc2ccccc2)cc1 | 0.942 | -4.69 | 0.753 | 0.119 | -0.332 | -0.0203 | -0.154 | -0.256 | 0.666 | 0.966
14 | CC(CCN1CCCc2nc(C)c(C)cc21)=NOC[C@@H](C)[C@H](OCc1ccccc1)C(C)C | -1.39 | -0.148 | -0.196 | -1 | -0.387 | -0.0685 | -0.138 | -0.255 | -0.187 | -1.1
15 | C=CC[C@@H]1C=C[C@H](ON=C[C@@H](NS(=O)(=O)c2ccc(C)cc2)[C@H](C)C=CCC(=O)OC)[C@@H](CO)O1 | -0.782 | -0.0493 | 0.917 | -0.83 | -0.984 | -0.13 | -0.138 | -0.402 | 0.269 | 0.452
16 | CC(C)CON=C1C[C@@H](O)[C@@H](O)[C@@H]2[C@@H]3C(=O)N(Cc4ccc5c(c4)OCO5)C(=O)[C@@H]3CC[C@@H]12 | 0.44 | 0.081 | -0.119 | 0.349 | -0.311 | -0.0279 | -0.0769 | -0.103 | 0.086 | 0.748
